15 compounds from PubChem BioAssay can be followed below.

Molecules are shown by their SMILES. Calls of active or inactive are those of the source.

The subject of assay [1] is Plasmodium falciparum Sir2 (PF13_0152, Sir2A). Description: pfSir2 binders on small-molecule microarrays, primary screen, biochemical, small-molecule microarray, 635 nm fluorescence (AID 1098).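 Further: score merges spot fluorescence intensity with its signal-to-noise ratio.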 The note with it: small-molecule microarray binding, fluorescence 635 nm; higher = more signal.
Assay [2] is described as follows: small-molecule microarray binders of probe aDKK1, primary screen, biochemical, biotinylated probe, 635/667 nm fluorescence (AID 1099).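 Further: score merges 667nm spot fluorescence with signal to noise across triplicate slides; reference of the scale not given here.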 Conditions: higher = more signal.
Assay [3] is described as follows: small-molecule microarray binders of probe aCHRDL2, primary screen, biochemical, biotinylated probe, 635/667 nm fluorescence (AID 1100). Conditions: higher = more signal.
Assay [4] in a line: splicing luciferase reporter signal modulators, primary screen, spliceosome inhibition project, cell-based, HEK293, splice +/- reporter (AID 1101).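 Further: HEK293 cells carrying a splicing-competent luciferase reporter gene; test concentration not given here.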 Conditions: luminescence, 24 h, higher = more signal, called active from +8 up or from −8 down.
The target of assay [5] is Fibroblast growth factor 10 (Homo sapiens) (UniProt O15520). The experiment in a line: FGF10 binders on small-molecule microarrays, primary screen, biochemical, small-molecule microarray, 635 nm fluorescence (AID 1102). The note with it: FGF10 binding, fluorescence 635 nm, higher = more signal.
Assay [6] deals with glycogen synthase kinase-3 (GSK3A per assay name; protocol says GSK3B). Description: GSK3 binders on small-molecule microarrays, primary screen, biochemical, small-molecule microarray, 635 nm fluorescence, GSK3A (AID 1103). Further: the record names both GSK3A and GSK3B. Conditions: small-molecule microarray binding, fluorescence 635 nm; higher = more signal.
The target of assay [7] is Epidermal growth factor receptor (Homo sapiens) (UniProt P00533). Description: EGFR binders on small-molecule microarrays, primary screen, biochemical, small-molecule microarray, 635 nm fluorescence (AID 1104).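 Further: score merges 667 nm emission intensity with spot signal to noise over triplicate slides.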 Conditions: EGFR binding, higher = more signal.
Assay [8] deals with Follistatin-related protein 3 (Homo sapiens) (UniProt O95633). The experiment in a line: FSTL3 binders on small-molecule microarrays, primary screen, biochemical, small-molecule microarray, 635 nm fluorescence (AID 1105).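 Further: score merges emission near 667 nm and signal to noise per printed spot across three slides.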 Conditions: FSTL3 binding, higher = more signal.
Assay [9] addresses Dickkopf-related protein 1 (Homo sapiens) (UniProt O94907). Description: DKK1 binders on small-molecule microarrays, primary screen, biochemical, small-molecule microarray, 635 nm fluorescence scan (AID 1106).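 Further: score merges emission near 667 nm with signal to noise over three replicate slides.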 Conditions: DKK1 binding, higher = more signal.
In assay [10] the test system is Inhibin beta A chain (activin A). Description: INHBA (activin A) binders on microarrays, primary screen, biochemical, small-molecule microarray, 635 nm fluorescence scan (AID 1107).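 Further: mouse activin A protein probed at 4.33 µg/mL on printed slides; score merges bound-protein fluorescence near 667 nm with spot signal-to-noise.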 The note with it: small-molecule microarray binding, higher = more signal.

Sequence of Dickkopf-related protein 1 (Homo sapiens) (O94907 whole entry, looked up): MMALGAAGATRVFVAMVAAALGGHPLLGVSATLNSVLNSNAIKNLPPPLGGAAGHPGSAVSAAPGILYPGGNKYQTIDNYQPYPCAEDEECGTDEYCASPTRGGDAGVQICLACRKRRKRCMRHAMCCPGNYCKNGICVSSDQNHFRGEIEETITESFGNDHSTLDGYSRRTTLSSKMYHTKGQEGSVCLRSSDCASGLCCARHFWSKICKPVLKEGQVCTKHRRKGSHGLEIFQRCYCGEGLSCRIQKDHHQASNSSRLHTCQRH
Sequence of Epidermal growth factor receptor (Homo sapiens) (P00533 whole entry, looked up): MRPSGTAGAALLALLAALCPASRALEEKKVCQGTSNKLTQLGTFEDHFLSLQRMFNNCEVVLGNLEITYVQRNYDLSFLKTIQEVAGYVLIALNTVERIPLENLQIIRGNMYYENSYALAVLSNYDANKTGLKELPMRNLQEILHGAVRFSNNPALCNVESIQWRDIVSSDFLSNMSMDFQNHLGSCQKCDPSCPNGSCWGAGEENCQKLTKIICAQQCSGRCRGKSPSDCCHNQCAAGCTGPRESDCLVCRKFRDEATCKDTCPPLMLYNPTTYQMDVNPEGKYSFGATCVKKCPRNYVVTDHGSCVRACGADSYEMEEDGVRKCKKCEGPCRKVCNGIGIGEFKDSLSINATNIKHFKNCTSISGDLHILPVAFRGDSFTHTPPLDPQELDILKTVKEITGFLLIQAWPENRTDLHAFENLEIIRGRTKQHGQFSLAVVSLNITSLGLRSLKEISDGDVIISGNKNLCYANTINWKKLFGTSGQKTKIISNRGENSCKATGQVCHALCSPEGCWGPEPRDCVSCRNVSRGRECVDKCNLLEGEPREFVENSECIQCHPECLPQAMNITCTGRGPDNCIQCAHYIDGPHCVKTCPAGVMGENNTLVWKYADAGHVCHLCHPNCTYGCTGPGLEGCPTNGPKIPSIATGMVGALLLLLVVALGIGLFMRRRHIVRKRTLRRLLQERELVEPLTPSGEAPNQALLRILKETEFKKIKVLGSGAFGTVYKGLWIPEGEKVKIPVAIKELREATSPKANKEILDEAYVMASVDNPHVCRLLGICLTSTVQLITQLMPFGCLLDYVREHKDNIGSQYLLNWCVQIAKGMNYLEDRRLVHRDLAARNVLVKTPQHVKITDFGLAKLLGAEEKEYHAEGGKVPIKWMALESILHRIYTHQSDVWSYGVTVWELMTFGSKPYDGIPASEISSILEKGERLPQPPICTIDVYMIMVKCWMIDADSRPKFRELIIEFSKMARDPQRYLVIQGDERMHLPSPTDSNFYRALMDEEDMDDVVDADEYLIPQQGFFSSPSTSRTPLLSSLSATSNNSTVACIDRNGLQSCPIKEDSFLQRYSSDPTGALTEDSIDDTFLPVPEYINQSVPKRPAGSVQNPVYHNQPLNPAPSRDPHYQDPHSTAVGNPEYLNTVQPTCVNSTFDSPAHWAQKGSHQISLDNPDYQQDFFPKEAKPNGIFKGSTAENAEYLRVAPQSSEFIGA
Sequence of Follistatin-related protein 3 (Homo sapiens) (O95633 whole entry, looked up): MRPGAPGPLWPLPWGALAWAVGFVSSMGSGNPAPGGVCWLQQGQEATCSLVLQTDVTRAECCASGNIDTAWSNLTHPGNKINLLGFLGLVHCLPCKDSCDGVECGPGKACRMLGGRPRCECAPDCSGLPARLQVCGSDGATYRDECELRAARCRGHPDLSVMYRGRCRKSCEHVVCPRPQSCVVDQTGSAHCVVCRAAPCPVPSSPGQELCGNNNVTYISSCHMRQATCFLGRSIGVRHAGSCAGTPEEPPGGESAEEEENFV
Sequence of Fibroblast growth factor 10 (Homo sapiens) (O15520 whole entry, looked up): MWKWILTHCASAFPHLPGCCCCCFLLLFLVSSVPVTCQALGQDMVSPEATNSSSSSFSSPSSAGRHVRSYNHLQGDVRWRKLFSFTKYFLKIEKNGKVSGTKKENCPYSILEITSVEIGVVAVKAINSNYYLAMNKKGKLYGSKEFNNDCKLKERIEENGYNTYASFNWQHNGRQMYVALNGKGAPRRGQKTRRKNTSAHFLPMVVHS

Regarding `COC(=O)[C@@]1(Cc2ccccc2)N=C(c2ccc(OCCCO)cc2)O[C@H]1c1ccccc1CN=[N+]=[N-]`, the composite z-score in [1] was 1.61; in assay [2] it was 0.287; in assay [3], 0.652; in [5] it was 0.722; in [6] it was 0.893; in assay [7], -0.0505. Moreover, the composite z-score in assay [8] is 0.323; in [9], 0.21; in assay [10] it was 1.09. For the same compound, the z-score in assay [4] was 12.9 (active).

For the compound `O=C1C2C=CC(C(O)c3cccs3)N(Nc3ccc([N+](=O)[O-])cc3)C2C(=O)N1c1ccccc1` (stereo not given), the composite z-score in [1] came out at 0.672; in assay [2], 0.352; in assay [3] it was 0.25; in assay [5], 0.534; in [6], 0.684; in [7], 0.346. Besides, the composite z-score in [8] was 0.393; in assay [9] it was 0.21; in assay [10], 0.796. The z-score in assay [4] is 1.15 (inactive).

Regarding `CCOC(=O)C[C@H]1[C@H](OC(=O)Cc2ccc3c(c2)OCO3)[C@@H](NC(=O)c2ccc3ccccc3n2)c2cc(OCCCO)ccc2N1C(=O)Cc1ccc(OC)cc1`, the composite z-score in assay [1] was 0.435; in [2], 0.0621; in assay [3], 0.195; in assay [5] it was 0.438; in [6], 0.25; in assay [7], -0.374. Also, the figures for the composite z-score in [8], in [9] and in [10] were 0.882, 0.163 and 0.257, respectively. Also, the z-score in assay [4] is -1.8 (inactive).

With `COC(=O)[C@@]1(Cc2ccc(F)cc2)[C@H]2c3cc(C(=O)N(C)C)n(C)c3C[C@H]2CN1C(=O)c1ccccc1`, the composite z-score was 0.0911 in assay [1]; 0.903 in [2]; 0.885 in [3]; 0.414 in assay [5]; -0.489 in [6]; -0.286 in assay [7]. The figures for the composite z-score in assay [8], in assay [9] and in [10] were -0.125, -0.615 and 0.468, respectively. Further, the z-score in assay [4] is -0.84 (inactive).

In the case of `O=C1N(Cc2ccccc2)c2ccccc2C[C@@]12COC(c1ccc(OCCCO)cc1)=N2`, the composite z-score was 1.32 in [1]; 1.79 in assay [2]; 1.12 in [3]; 0.596 in [5]; 1.31 in assay [6]; -0.433 in assay [7]. For the same compound, the composite z-score in assay [8] is 0.0633; in assay [9], -0.318; in assay [10], 1.13. In assay [4], the z-score is -0.136 (inactive).

In the case of `COC(=O)[C@]1(CCC(=O)OC(C)(C)C)N=C(c2ccc(OCCCO)cc2)O[C@@H]1c1ccccc1N=[N+]=[N-]`, the composite z-score in assay [1] was 0.911; in assay [2], 0.254; in assay [3] it was 0.855; in [5], 0.49; in [6], -0.107; in [7], -0.287. In addition, the composite z-score in assay [8] is 0.168; in assay [9] it was -0.281; in assay [10], 0.809. The z-score in assay [4] was -0.229 (inactive).

As for `CC[C@@H]1C=C(C(=O)O)[C@H](c2ccc(OC)cc2)N1S(=O)(=O)c1ccc(C)cc1`, the composite z-score in assay [1] was 1.05; in assay [2] it was -0.0814; in assay [3] it was 0.118; in [5] it was -0.0657; in [6] it was -1.06; in [7], -0.675. Moreover, the figures for the composite z-score in [8], in assay [9] and in assay [10] were 0.0479, -0.188 and 0.615, respectively. Besides, in [4], the z-score is 0.603 (inactive).

`CN(C)CCCCNC(=O)[C@H]1C[C@H]2C(=O)N3CCC[C@H]3C(=O)N2[C@H]1c1cccc(OCCO)c1`: the composite z-score is 1.67 in assay [1]; 0.0092 in assay [2]; 0.833 in assay [3]; 0.425 in assay [5]; 0.676 in [6]; -0.497 in assay [7]. The composite z-score in assay [8] is -0.0327; in [9], -0.0023; in assay [10] it was 0.0098. Moreover, the z-score in assay [4] was -0.0803 (inactive).

Turning to `C[C@@H]1ON(c2ccccc2)[C@H](c2ccccc2)[C@H]1C(=O)O`, the composite z-score in assay [1] is -0.344; in assay [2], -0.158; in assay [3] it was -0.269; in assay [5], 0.777; in assay [6] it was 0.362; in assay [7], -0.436. Moreover, the composite z-score is -0.213 in [8], 0.796 in assay [9] and -0.367 in [10]. In addition, the z-score in assay [4] is 0.221 (inactive).

Turning to `C=C(COC)C(=O)CC[C@H](OC(=O)c1cccnc1)c1ccc(OCCO)cc1`, the composite z-score in assay [1] was 0.745; in [2], -0.163; in assay [3], -0.139; in assay [5] it was 1.08; in assay [6] it was 0.538; in assay [7], 0.163. For the same compound, the composite z-score in [8] was found to be 1.03; in assay [9] it was 0.624; in [10], 0.472. The z-score in assay [4] is -0.319 (inactive).

For the compound `CN(C)CCCNC(=O)[C@@H]1c2ccccc2C(=O)N(Cc2ccccc2C(F)(F)F)[C@H]1c1ccc(CO)cc1`, the composite z-score in [1] is -0.722; in assay [2], 0.908; in assay [3] it was 0.706; in assay [5], -0.728; in assay [6], 0.355; in assay [7] it was -0.899. For the same compound, the composite z-score in assay [8] was -0.58; in [9] it was -0.759; in [10], 0.764. Besides, the z-score in assay [4] is 0.0896 (inactive).

On to `N#Cc1ccc(-c2cccc(=O)o2)cc1`, for which the composite z-score in assay [1] was 0.306; in assay [2], -0.269; in [3], -0.0642; in [5] it was 0.219; in [6] it was 0.441; in assay [7], 0.506. For the same compound, the composite z-score amounted to 0.345 in assay [8], 0.0771 in assay [9] and 0.254 in assay [10]. Further, the z-score in assay [4] is 0.862 (inactive).

As for `COC(=O)[C@@]1(Cc2ccc(OC)cc2)[C@H]2c3cc(C(=O)N4CCCC4)n(Cc4ccc(Cl)c(C(F)(F)F)c4)c3C[C@H]2CN1C(=O)c1ccccc1`, the composite z-score in [1] is 1.38; in [2], 1.62; in assay [3] it was 1.23; in assay [5], 0.927; in [6] it was 1.27; in assay [7] it was -0.02. The composite z-score in assay [8] was 1.36; in assay [9], -0.428; in assay [10], 0.822. For the same compound, the z-score in assay [4] was -0.75 (inactive).

As to `C=C(CCCC)/C(=C/C[C@H](OC(=O)c1ccncc1)c1cccc(OCCO)c1)c1cnc2ccccc2c1`, the composite z-score in [1] was 1.15; in [2] it was -0.138; in assay [3], -0.303; in assay [5] it was 0.853; in [6], 0.783; in assay [7], 0.463. Moreover, the composite z-score in [8] is 1.28; in [9], 0.483; in assay [10], 1.6. In assay [4], the z-score is 0.223 (inactive).

For `COC(=O)C1=CC(CCCO)=CC(c2cccs2)N(Cc2cc3c(cc2Br)OCO3)C=C1C(=O)OC` (stereo not given), the composite z-score in [1] was determined as 1.53; in [2], 0.718; in [3], 0.628; in assay [5] it was 1.17; in assay [6] it was 1.3; in assay [7], 0.511. The composite z-score in assay [8] came to 0.908; in [9], 0.166; in assay [10], 1.01. In addition, in [4], the z-score is -0.478 (inactive).
